# A selection: hits, their analogues and other compounds. The true share with any hit is near 9.4%.
# Pf growth 48h – P. falciparum growth inhibition at 48 hours (one generation) | 5.9% of 310,000 active | Potency, µM (titrated, usually from 28.7 µM), usual class: inhibitors | P. falciparum luciferase growth in erythrocytes, 48 h
#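 Growth was read as firefly luciferase luminescence after a 48 h, 37 C, 5% CO2 exposure of compounds to reporter-bearing P. falciparum cultures (0.1% parasitemia, 2% hematocrit final) in Albumax-supplemented RPMI 1640.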
# SARS PLP yeast – blocks SARS-CoV papain-like protease in a yeast assay | AID 485353 | Potency, µM (titrated, usually from 32.9 µM), actives largely listed as activators | S. cerevisiae expressing SARS-CoV PLpro, growth rescue | 0.19% of 330,000 active; calls by dose curve; note: nearly all actives have a fitted effect of over 55% in size
# Pf growth 96h – P. falciparum growth inhibition at 96 hour, primary screen for plastid delayed-death inhibitors. Potency, µM (highest dose often 28.7 µM), hits mostly inhibitors. 6.9% of 320,000 active. P. falciparum luciferase reporter growth, 96 h
#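 96 h incubation, 37 C, 5% CO2, of luciferase-reporter P. falciparum-infected RBCs (2% hematocrit, 0.05% parasitemia final) with test compounds; endpoint luminescence.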
# AMA1 RON2 block – inhibitors of Plasmodium falciparum AMA1-RON2 interaction; AlphaScreen AMA1-biotinylated RON2 peptide binding; Potency, µM (titrated, usually from 58.2 µM), actives largely listed as inhibitors; 0.2% of 360,000 active; AID 720542; note: nearly all actives have a fitted effect of over 45% in size
#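 AMA1 (3D7) with his tag at 25 nM final met compounds first, then biotinylated RON2 peptide at 25 nM; detection used donor plus acceptor beads, 10 µg/mL apiece, read by AlphaScreen after 30 min at room temperature.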
# Hits are given with their value; – = inactive; ? = inconclusive; · = no result shown; [ ] = dose if it differs, or a comment. Unless noted, calls come from the whole dose curve; as a rule, active = well fitted curve in the direction sought with a large enough effect; inconclusive = small, poorly fitted or top-dose-only effect, or another doubt; inactive = no such curve, though single readings can be large; an effect the other way counts as inactive or inconclusive.
SMILES,Pf growth 48h,SARS PLP yeast,Pf growth 96h,AMA1 RON2 block
Cc1cccc2cc(CN(Cc3ccc(F)cc3)Cc3nnnn3C3CCCC3)c(=O)[nH]c12,–,–,–,–
CN(Cc1ccccc1O)CC1CCCN(CCc2ccc(Cl)cc2)C1 (centres undefined),10.4µM,–,–,–
Cc1ccc(Cl)cc1NC(=O)c1cc(NC(=O)C2CCCCC2C(=O)O)ccc1N1CCOCC1 (centres undefined),–,?,–,–
O=S(=O)(c1cccc(Br)c1)N1CCN(c2ccnc3cc(Cl)ccc23)CC1,3.7µM,–,1.85µM,–
COc1ccc(-c2csc(NC(=S)NC(=O)c3cccs3)n2)cc1Br,–,–,–,–
CSc1ccc(CN2CCN(Cc3ccccc3)C(CCO)C2)cc1 (centres undefined),–,–,12µM,–
NS(=O)(=O)c1ccc(NC(=O)c2ccc(COc3ccccc3)o2)cc1,–,–,–,–
COc1ccc(NC(=O)c2ccc(S(=O)(=O)N3CCCCCC3)cc2)c(OC)c1,–,–,13µM,–
O=C(c1cccc(S(=O)(=O)N2CCOCC2)c1)N1CCCC1,–,–,–,–
CCN1CCc2nc(NC(=O)C(c3ccccc3)c3ccccc3)sc2C1,·,–,8.3µM,–
CCCn1nnc(NC(=O)c2ccc(OCC)c(Cl)c2)n1,13µM,–,–,–
O=c1ccc2cc(S(=O)(=O)N3CCN(c4ccccc4)CC3)ccc2[nH]1,–,–,–,–
COC(=O)Cc1csc(NC(=O)CSc2nnc3ccccn23)n1,–,–,?,–
CC1=CC(C)(C)[N+](C)=CN1c1ccccc1,?,–,8.28µM,–
Cc1cc(C)cc(C(=O)N2CCN(c3ccccn3)CC2)c1,–,–,12µM,–
Cc1sc(NC(=O)C2CCCCC2C(=O)O)c(C(N)=O)c1-c1ccc(C(C)(C)C)cc1 (centres undefined),–,?,–,–
Clc1ccc(C2C3=C(Nc4ncnn42)c2ccccc2CC3)cc1 (centres undefined),·,–[6.58 µM],?,·
CCOC(=O)CN1C(=O)CC(c2ccc([N+](=O)[O-])cc2)C1=O (centres undefined),–,–,7.38µM,–
Cn1c(SCC(=O)N2c3ccccc3Sc3ccc(Cl)cc32)nnc1-c1ccco1,9.3µM,–,1.5µM,–
Cc1ccc(-c2cc(C(=O)O)c3sc(N4CCCCC4)nc3n2)cc1,–,–,–,–[11.6 µM]
Cc1ccc(S(=O)(=O)NC(=O)N(C)C2CCCCC2)cc1,–,–,–,–
COc1ccccc1N1CCN(CC(O)COc2c(OC)cccc2OC)CC1 (centres undefined),–,–,–,–
O=C(CC1C(=O)NCCN1Cc1ccc(-c2ccccc2)cc1)NCc1ccccc1 (centres undefined),–,–,6.6µM,–
Cc1c(NC(=O)CSc2ccccn2)c(=O)n(-c2ccccc2)n1C,–,?,·,–
COCCN1C(=O)N[C@@H](c2cccs2)C(C(=O)OC)=C1C,–,–,–,–
SMILES,Pf growth 48h,SARS PLP yeast,Pf growth 96h,AMA1 RON2 block
O=C(CCNC(=O)c1ccc([N+](=O)[O-])cc1)NNC(=O)c1ccncc1,–,6.3µM,–,–
CCCOc1cc2c(C#N)c(N3CCCC3)nc(N)c2c(N)n1,·,·,·,–
O=C(c1ccc(NC(=S)NCc2ccco2)cc1)N1CCOCC1,–,–,–,–
COc1ccc2nc(N/C(N)=N/C(=S)Nc3ccc(C)c(C)c3)nc(C)c2c1,–,?,?,·
CCOC(=O)c1ccc(N=C2C(=S)N(c3ccc(C(=O)OCC)cc3)C(=N)N2/N=C/c2ccccc2)cc1,?,–,10µM,–
COc1ccc(CCN2CCCC(CN(C)Cc3cccc(OC)c3)C2)cc1 (centres undefined),?,–,?,–
O=C(OCCCCN1C(=O)c2ccccc2C1=O)c1n[nH]c2ccccc12,?,–,13.1µM,–
COc1cccc(/C=N/NC(=S)NC2CC3CC2C2C=CCC32)c1O (centres undefined),2.3µM,–,1.3µM,–
COc1cc(C2CC(=O)Oc3cc(C)cc(C)c32)cc(OC)c1OC (centres undefined),·,–,·,–
O=c1c(-c2nnc(SCc3ccc(Cl)cc3)o2)cccn1Cc1ccccc1,?,–,13µM,–
O=C(CSc1ncnc2[nH]ncc12)Nc1cccc(Oc2ccccc2)c1,–,–,?,–
CC(C)c1nc(SCC(=O)c2c[nH]c3ccccc23)n[nH]1,–,–,?,–
COc1ccc(CCNc2ccncn2)cc1OC,·,–,–,–
O=C(Cn1c(O)c(/C=C2\C=Nc3ccc(Br)cc32)sc1=O)N1CCCC1,·,–,11.7µM,–
O=C(/C=C/N1CCOCC1)c1coc2ccccc12,–,–,–,–
CC(=O)N1c2ccc(C)cc2C(c2ccccc2)CC1C (centres undefined),7.38µM,–,?,–
CNc1sc(C(=O)c2cccs2)c(N)c1-c1nc2ccccc2s1,–,–,–,–
Cc1cccc(C(=O)OCC(=O)NCc2ccc3c(c2)OCO3)c1C,·,–,·,–
Cc1cc(C)nc(SCC(=O)NC2=NN=C(c3ccc(Br)cc3)CS2)n1,?,–,?,–
CO/N=C/C(=N\Nc1ccccc1)C(=O)c1ccccc1,–,–,–,–
CCOC(=O)CSc1nc2ccccc2c(=O)n1CCCCCC(=O)NCc1ccco1,11.7µM,–,–,–
COc1ccc(C(=O)NCC(c2ccc3c(c2)OCO3)N2CCN(c3ccc(OC)cc3)CC2)cc1 (centres undefined),?,–,2.6µM,–
OC(c1ccc(F)c(F)c1)c1ncc(-c2ccccc2F)[nH]1 (centres undefined),·,·,·,–
CC(=O)Nc1cc(C(=O)N2CCCC2)ccc1S(=O)(=O)c1ccc(C)cc1,–,–,1.2µM,–
O=[N+]([O-])c1ccc(Oc2cccc(Br)c2)c2ccncc12,12µM,–,·,?
SMILES,Pf growth 48h,SARS PLP yeast,Pf growth 96h,AMA1 RON2 block
Nc1ccc(-c2cc(NC=O)c3ncc(-c4cccc(C(F)(F)F)c4)n3c2)cn1,·,·,·,–
Cc1cc(/C=C(\C#N)C(=O)O)c(C)n1CC1CCCO1 (centres undefined),–,–,–,–
O=[N+]([O-])c1ccc(NS(=O)(=O)c2cccc3cccnc23)cc1,–,–,11.7µM,–
CC1=Nc2cc(C(=O)NCCN3CCOCC3)ccc2Sc2c(C)ccc(C)c21,?,–,12µM,–
COc1ccc(-c2csc(NC(=O)CS(=O)(=O)c3ccccc3)n2)cc1OC,·,·,·,–
CCNc1nc(NCC)n2c(SCC(=O)Nc3ccc(Br)cc3F)nnc2n1,12µM,–,?,–

# Compound activity as filed in PubChem.
